Screening data from PubChem BioAssay.
Rows were chosen to be rich in hits. Some 21% of all compounds tested hit in one or more screens of this group.
ELG1 repair inh = blocks ELG1-dependent DNA repair in HEK293T cells | Potency, µM (titrated, usually from 46.1 µM), for the others: at the highest dose activity change, negative = inhibition, hits mostly inhibitors | actives 2.3% (n = 330,000) | HEK293T ELG1-luciferase reporter, luminescence, 16 h; DNA damage induced by 5-fluorouridine; further: potency means the concentration at half of the fitted maximal effect; nearly all actives have a fitted effect of over 55% in size
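Overnight (16 hr) co-exposure of 2,000 cells/well to 5-fluorouridine and compound at 37 °C preceded detection. Luciferase was quantified via ONE-Glo luminescence; loss of signal denotes inhibition.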
DT40 TDP1 CPT = DT40-hTDP1 cell growth loss with CPT; actives 12% (n = 420,000); chicken DT40 Tdp1-/-;hTDP1 cells + 20 nM CPT, ATP luminescence, 48 h; Potency, µM (doses to about 46.2 µM), for inactives: at the highest dose activity change, negative = growth inhibition, usual class: inhibitors; AID 686979; further: potency means the concentration at half of the fitted maximal effect; nearly all actives have a fitted effect of over 55% in size
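Chicken DT40 Tdp1-/- cells stably complemented with human TDP1 were seeded at 400 cells/well in medium containing 20 nM camptothecin, exposed to pin-transferred compounds, and grown at 37 °C for at least 48 hr. Viability was read as ATP luminescence.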
IL1B secr inh = blocks inflammasome-driven IL-1 beta release; THP-1 LPS/ATP IL-1B secretion, AlphaLISA, 16 h; stronger effect = lower value; AID 743279; activity change, % at 57.5 µM; actives 4.7% (n = 360,000); in the data active means activity change below about -50%; inconclusive means mostly about -30% to -49%
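Secreted IL-1B measured by AlphaLISA bead assay after 16 h compound exposure of THP-1 cells; compounds (final up to 57.5 uM) added 1 h before LPS (250 ng/mL) and ATP (1.25 mM) stimulation; lower signal means less secretion.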
RORgamma inh = blocks mouse ROR gamma transcriptional activity; P51450; Drosophila S2 Gal4-RORgamma UAS-luciferase reporter, 20 h; Potency, µM (highest dose often 53.6 µM), without a hit: top-dose activity change, negative = inhibition, usual class: inhibitors; actives 5.4% (n = 310,000); further: potency means the concentration at half of the fitted maximal effect; nearly all actives have a fitted effect of over 60% in size
Target sequence (P51450 whole entry, looked up, the tested form may be a part): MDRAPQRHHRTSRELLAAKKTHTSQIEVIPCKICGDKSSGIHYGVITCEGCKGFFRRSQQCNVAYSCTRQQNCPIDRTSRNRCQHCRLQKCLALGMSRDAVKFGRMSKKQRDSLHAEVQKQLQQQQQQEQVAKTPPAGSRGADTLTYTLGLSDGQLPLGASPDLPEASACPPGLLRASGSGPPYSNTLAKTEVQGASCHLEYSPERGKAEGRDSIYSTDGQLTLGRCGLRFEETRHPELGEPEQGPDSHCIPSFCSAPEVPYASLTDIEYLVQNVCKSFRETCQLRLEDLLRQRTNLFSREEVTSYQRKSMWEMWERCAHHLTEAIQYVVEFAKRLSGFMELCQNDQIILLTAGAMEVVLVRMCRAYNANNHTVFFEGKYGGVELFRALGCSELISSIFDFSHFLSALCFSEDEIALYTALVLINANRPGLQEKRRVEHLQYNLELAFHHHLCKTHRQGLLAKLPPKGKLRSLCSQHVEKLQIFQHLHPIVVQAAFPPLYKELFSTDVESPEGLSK
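Stable Schneider cell line, Gal4 DNA-binding domain fused to ROR gamma, UAS-luciferase. Cmpd 1 hr RT → CuSO4 700 uM final → 20 hr RT → luciferase reagent 10 min → luminescence.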
VP16 counter = Gal4-VP16 reporter inhibition counter-screen. Drosophila S2 Gal4-VP16 UAS-luciferase, luminescence, 20 h. Potency, µM (titrated, usually from 53.6 µM), for inactives: at the top dose activity, negative = inhibition, usual class: inhibitors. actives 3.5% (n = 310,000). AID 2546;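 further: Gal4-VP16 expression switched on by copper sulfate through the metallothionein promoter; potency means the concentration at half of the fitted maximal effect; nearly all actives have a fitted effect of over 50% in size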
TDP1 cell noCPT = qHTS for Inhibitors of human tyrosyl-DNA phosphodiesterase 1 (TDP1): qHTS in cells in absence of CPT | DT40 Tdp1-/- hTDP1 cells, no CPT, ATP luminescence, 48 h | Potency, µM (titrated, usually from 46.2 µM), without a hit: top-dose activity change, negative = growth inhibition, usual class: inhibitors | actives 15% (n = 420,000) | AID 686978, 2013; further: potency means the concentration at half of the fitted maximal effect; nearly all actives have a fitted effect of over 55% in size
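Seeded 400 DT40-hTDP1 cells/well (vehicle DMSO, no 20 nM CPT); pinned compounds; ≥48 hr at 37 °C; CellTiter-Glo luminescence as viability measure.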
* hit, by the source's call; ? = inconclusive; nt = no result shown; [ ] = dose if it differs, or a comment. Unless noted, the call rests on the fitted dose curve; in most records, active means well fitted curve in the direction sought with a large enough effect; inconclusive means small, poorly fitted or top-dose-only effect, or another doubt; inactive means no such curve, though single readings can be large; an effect the other way counts as inactive or inconclusive. On the % scale 0 is the no-effect control and ±100 the full control effect.

SMILES | ELG1 repair inh | DT40 TDP1 CPT | IL1B secr inh | RORgamma inh | VP16 counter | TDP1 cell noCPT
O=C(Nc1cn(-c2ccccc2)nc1-c1ccc(Cl)cc1)c1ccccc1 | -4.4% | ? | 3.9 | 27.3% | -4.9% | ?
Cc1c(C(=O)N2CCC(Cc3ccccc3)CC2)sc2ncnc(NCc3ccccn3)c12 | nt | ? | nt | nt | nt | -29.3%
C/C(=N\OCc1nc2ccccc2c(=O)n1/N=C/c1cc(C)cc([N+](=O)[O-])c1O)c1ccccc1 | ? | -3.0% | -9.7 | 6.9% | -4.3% | -6.7%
CCc1ccccc1Nc1cc(C(=O)NC(C)c2ccccc2)c2ccccc2n1 (stereo not given) | nt | 29.1µM* | nt | nt | nt | ?
CCCCn1c(=N)n(CC(=O)c2ccco2)c2ccccc21 | ? | ? | ? | -30.5% | -11.0% | ?
CCCCCN(C(=O)CCC(=O)OCC(=O)c1ccc(CCC)cc1)c1c(N)n(CCCC)c(=O)[nH]c1=O | -7.4% | ? | ? | nt | nt | ?
CCc1c2c(nc3cccc(C(C)C)c13)-c1cccc(=O)n1C2 | nt | nt | nt | 0.2% | -11.2% | nt
Cc1ccc(C(=O)NCCCNC(=O)c2ccco2)cc1 | 8.5% | -22.4% | -1.8 | -0.8% | -8.0% | -20.6%
CCC(CC)C(=O)Nc1cccc(C(=O)Nc2nccs2)c1 | ? | ? | 20.0 | -37.1% | 0.1% | 23.1µM*
Cc1noc(C)c1-c1cc(NC2CC2)ncn1 | nt | 11.6µM* | nt | ? | 11.6% | 8.2µM*
CC[C@]12c3[nH]c4cc(CCC(=O)N(C)C)ccc4c3CCN1C(=O)[C@@H](CC(=O)NC(C)(C)C)C[C@@H]2C(=O)N1CCN(C(=O)C2CC2)CC1 | 8.1% | 1.0% | 3.7 | nt | nt | -3.8%
Cc1nc2cc(NC(=O)[C@@H]3C[C@@H](Sc4ccccn4)CN3Cc3cccc(F)c3)ccc2s1 | nt | 15.5%[9.04 µM] | nt | nt | nt | -19.3%
COc1cc2sc3cc(NCCCN4CCOCC4)ccc3c(=O)c2cc1OC | ? | ? | -75.5* | nt | nt | ?
Cc1ccc(S(=O)(=O)N2CCCCC2)cc1C(=O)OC(C)C(=O)NC1CCCCC1C (stereo not given) | -7.9% | ? | -15.6 | nt | nt | ?
COc1cccc(NC(=O)c2nc(SC)ncc2Cl)c1 | 0.7% | ? | 27.8 | 40.1% | 15.6% | ?
CCN(C(=O)COC(=O)CCNS(=O)(=O)c1ccccc1F)c1c(N)n(Cc2ccccc2)c(=O)[nH]c1=O | 11.0% | -20.7% | 10.9 | nt | nt | -9.0%
CCOC(=O)C1=C(Cc2ccc(OC)cc2)C(=O)c2ccccc2C1=O | 7.0% | 4.61µM* | -81.9* | 10µM* | ? | 8.2µM*
CCOC(=O)c1c(NC(=O)c2ccoc2C)sc(C)c1C | -22.4% | -8.6% | 0.1 | -12.9% | -3.0% | 20.6µM*
Cc1ccccc1NC(=O)C1CCCN1S(=O)(=O)c1ccccc1C(F)(F)F (stereo not given) | 2.8% | ? | 7.3 | nt | nt | ?
Oc1ccc(Br)cc1-c1nc2cnccn2c1NC1CCCC1 | 23.1µM* | ? | -92.7* | 22.4µM* | ? | ?
CCC(C)[C@H]1CNC(=O)C(=O)N1CCCCC1CCCCC1 (stereo not given in full) | nt | -24.2% | -2.2 | nt | nt | -27.5%
COc1ccc(N(Cc2ccccc2)C(=O)CSc2nnc(Cn3nnc4ccccc43)o2)cc1 | 18.4µM* | 25.9µM* | -2.0 | 0.7% | -4.4% | 23.1µM*
CCN(CC)S(=O)(=O)c1ccc(-c2nnc3sc4cccc(C)c4n23)cc1 | 23.1µM* | 23.1µM* | 11.4 | 2.24µM* | -1.7% | ?
